Measured values reported in PubChem BioAssay AID435000 (NMMLSC, 2010).
This is one part of the list. Values without a mark were called inactive.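 Rule for the calls: active = fluorescence response below 15%; inactive = the rest.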

Assay: DHE quenching or ROS scavenging interference in aged yeast, artefact control for yeast caloric restriction mimetic project, S. cerevisiae BY4741, flow cytometry (AID 435000);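 note: percent of the mean fluorescence averaged over all compound wells on the plate; lower means stronger quenching of DHE signal or ROS scavenging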
Settings: at 10 µM, active compounds read low

Compound | fluorescence response [%]
C[C@]12CCC3C(CC[C@H]4C[C@@H](O)CC[C@]34C)C1C[C@@H](O)[C@H]2O (some centres not stated) | 99
CN1CCN(C(=S)SCC(=O)Nc2ccc(Cl)cc2C(=O)c2ccccc2)CC1 | 104
